Source: PubChem (National Center for Advancing Translational Sciences (NCATS))
D2 ag-1: agonists of human D2 dopamine receptor (beta-arrestin); P14416; DiscoveRx PathHunter D2 beta-arrestin, luminescence, 90 min; 100% = 57 uM dopamine signal; activation, % (concentration not given with the values); 360,000 compounds, 0.084% hits; AID 624465; in the data active means activation above about 40%; inconclusive means between about 15% and that limit
Target sequence (P14416 whole entry, looked up): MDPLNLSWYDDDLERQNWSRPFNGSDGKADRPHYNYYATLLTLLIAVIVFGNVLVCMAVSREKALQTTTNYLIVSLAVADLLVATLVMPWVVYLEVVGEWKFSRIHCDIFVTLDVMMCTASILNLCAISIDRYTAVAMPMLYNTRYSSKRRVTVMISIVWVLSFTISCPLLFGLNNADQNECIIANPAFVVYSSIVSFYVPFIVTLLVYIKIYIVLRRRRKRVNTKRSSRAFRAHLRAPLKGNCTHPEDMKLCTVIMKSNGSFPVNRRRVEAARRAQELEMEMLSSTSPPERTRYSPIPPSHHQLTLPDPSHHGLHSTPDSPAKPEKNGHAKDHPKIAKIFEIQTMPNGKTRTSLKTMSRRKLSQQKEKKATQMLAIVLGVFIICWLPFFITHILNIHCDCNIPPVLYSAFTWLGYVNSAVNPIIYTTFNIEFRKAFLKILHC
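Agonist mode: compounds alone added to overnight-plated D2 PathHunter cells for 90 min at 37 C, with 57 uM final dopamine (EC100) defining full response. Beta-arrestin recruitment detected by chemiluminescent reagent, read after 1 h at ambient temperature.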
D2 PAM-1: human D2 receptor positive allosteric modulation; P14416; DiscoveRx D2 beta-arrestin cells, luminescence, 90 min; 100% = 57 uM dopamine signal; potentiation, % (concentration not given with the values); 360,000 compounds, 0.23% hits; in the data active means potentiation above about 50%; inconclusive means mostly about 30% to 49%
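PathHunter D2 cells, attached overnight at 37 deg C, received compound in DMSO plus dopamine at EC20 (50 nM final) for 90 min at 37 deg C. Beta-arrestin recruitment was read as luminescence after 1 h with detection reagent at ambient temperature.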
D2 antagonist: antagonizes the human D2 dopamine receptor; HEK293 TREx D2 cells, calcium flux, dopamine EC80; inhibition, % at 10 µM; 340,000 compounds, 2% hits; in the data active means inhibition above about 30%; inactive means below that, where a call was filed
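Tetracycline-induced HEK293 TREx cells expressing D2 receptor forced-coupled to calcium signalling, loaded with no-wash calcium dye. Compounds added and calcium flux read 180 s, then dopamine added at EC80 and read a further 180 s.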
D2 PAM-2: positive allosteric modulators of human D2 dopamine receptor; P14416; potentiation, % at 10 µM; HEK293 T-REx D2, calcium flux, EC20 dopamine potentiation; AID 485347; 340,000 compounds, 0.34% hits;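 active means potentiation over 3 SD above the plate norm, cut at about 30% in these data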
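Primary screen. Calcium kinetics in induced HEK293 T-REx D2 cells: compound pre-addition 180 s, EC20 dopamine, 180 s more.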
D2 ag-2: D2 dopamine receptor (human) agonism; AID 485358; activation, % at 2 µM; 340,000 compounds, 0.53% hits; HEK293 T-REx D2 cells, calcium flux agonist mode; P14416;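 active means activation over 3 SD above normal in the single-dose calcium agonist read, cut at about 30% in these data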
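In this primary screen, compounds producing a positive calcium signal within 180 s of addition to tetracycline-induced, force-coupled HEK293 Trex D2 cells are flagged; cells are dye-loaded with a no-wash calcium kit beforehand.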
Numbers stand for hits; n = inactive; u = inconclusive; x = no result shown. Shown are actives, neighbours in structure and some others; about 2.4% of the full set was active somewhere.

SMILES	D2 ag-1	D2 PAM-1	D2 antagonist	D2 PAM-2	D2 ag-2
Cc1nnc2n1N=C(c1ccc(OC(F)F)cc1)C(C)S2 (stereo not given)	n	n	56	n	n
Cc1cccc(C)c1NC(=O)CN1C(=O)S/C(=C\c2cccn2C)C1=O	n	n	30.1	n	n
Cc1cc2oc(C(=O)Nc3nonc3C)c(C)c2cc1Cl	n	n	n	33.8	n
CN(CCc1ccccc1)C(=O)c1ccc(NC(=O)Cc2ccc(NC(=O)C3CCCN(S(=O)(=O)c4cccc([N+](=O)[O-])c4)C3)cc2)cc1 (stereo not given)	n	n	x	x	x
OC[C@@H]1CN(Cc2ccncc2)C[C@H](n2cnc3c(N4CCCC4)ncnc32)O1	n	n	x	x	x
CCOc1ccc(CCNC(=O)c2ccc(-c3nc(CSc4ccccc4)c(C)o3)cc2)cc1	x	x	x	n	n
O=C(Cn1nc([N+](=O)[O-])nc1Br)NC(c1ccccc1)c1ccccc1	n	58	n	n	n
O=[N+]([O-])c1ccc(/C=N/n2cnc3ccccc32)s1	u	63.5	n	n	n
CC1=C(C(=O)N2CCOCC2)CC(CC(=O)NC2CC2)C(=O)N1CCC1=CCCCC1 (stereo not given)	n	n	x	x	x
COc1ccc(-c2cc(C)no2)cc1S(=O)(=O)NCCCN1CCCCCC1	n	n	34	n	n
O=C(C[n+]1ccccc1)N/N=C/c1cc(Br)ccc1O	n	n	36.4	n	n
CCN(c1cccc(C(F)(F)F)c1)S(=O)(=O)c1ccc2c(c1)CCN2C(C)=O	n	n	31	n	n
CCc1ccc(NC(=O)Cc2c(C(=O)O)c(C)cn2C)cc1	x	x	x	n	n
C=CCn1c(SCC(=O)Nc2ccc(OC)cc2)nc2c([nH]c3ccccc32)c1=O	n	n	33	n	n
COCc1cc(C)n(CC(=O)N2CCCC2)c(=O)c1C#N	n	n	31	n	n
CC1CCC(C(C)C)C(OC(=O)COC(=O)c2cc(O)ccc2N)C1 (stereo not given)	u	93	n	n	n
Cc1ccccc1CCNCc1c(C(=O)O)c(C)n(Cc2c(F)cccc2Cl)c1C	x	x	x	n	n
O=C(O)c1cccnc1C(=O)N1CCc2c([nH]c3ccccc23)C1C(F)(F)F (stereo not given)	n	n	n	n	n
COc1ccc(NC(=O)C[C@H]2C(=O)N(c3ccc(Br)cc3)C[C@@H]2CSC)cc1	n	n	x	x	x
COc1ccccc1CN1C(=O)[C@@H]2C(CCC(N)=O)NC3(C(=O)Nc4c3ccc(Cl)c4C)[C@@H]2C1=O (stereo not given in full)	n	n	n	32	n
COC(=O)/C=C1\SC(=Nc2ccc(Cl)c(Cl)c2)NC1=O	n	n	n	x	n
C=CCN1C(=O)CN=C1Nc1cccc(C)c1	n	n	x	x	x
COc1ccc(N2CCN(C(=O)c3ccccc3)CC2)c([N+](=O)[O-])c1	n	n	n	n	n
CC(=O)c1coc2ccc(OCCN3CCCCC3)cc12	n	n	41.8	n	n
CCc1ccc(NC(=O)CCC(=O)Nc2nnc(C(C)C)s2)cc1	n	n	43	n	n
SMILES	D2 ag-1	D2 PAM-1	D2 antagonist	D2 PAM-2	D2 ag-2
COCCNC(=O)COc1cc(=O)n(C)c2ccccc12	n	n	n	n	n
COc1cccc(OCC(=O)Nc2ccc(OC)c(OC)c2)c1	n	n	n	32.0	n
O=C1N/C(=C/c2cccs2)C(=O)N1Cc1ccccc1F	n	n	n	n	n
N=c1c2c(-c3ccccc3)c(-c3ccccc3)n(Cc3ccco3)c2ncn1Cc1ccccc1	n	n	n	n	n
CC1(C)C(=O)NC(=O)N1Cc1ccccc1	n	n	45	n	n
CCCCn1c(SCC(=O)c2ccc(O)cc2O)nc2cc(S(N)(=O)=O)ccc21	n	n	31.6	n	n
O=C(Cc1ccc(NC(=O)N2CCCCc3ccccc32)cc1)Nc1ccccc1Br	x	x	x	n	n
COC(=O)Cc1ccc(NC(=S)N2CCN(c3ccc(OC)cc3)CC2)cc1	n	n	n	n	n
CCc1ccccc1NC(=O)c1cnc2scc(C)n2c1=O	n	n	x	x	x
CCS(=O)(=O)N1CCN(c2ccccc2F)CC1	n	n	n	n	n
c1ccc2c(CC3=NCCN3)cccc2c1	n	n	n	n	n
CCOc1ccc(NC(=O)CN(C)Cc2ccc3c(c2)OCO3)cc1S(=O)(=O)N1CCCC1	n	n	58.2	n	n
Cc1cc2c(cc1S(=O)(=O)N(C)CC(=O)Nc1cccc(C#N)c1)OCC(=O)N2	x	x	x	n	n
CCOC(=O)c1c(SCC(=O)Nc2nc(C)cs2)nc(=O)[nH]c1C	n	n	32.0	n	n
OC(COc1c(F)cc(Br)cc1F)CN1CCc2ccccc2C1 (stereo not given)	n	n	65	n	n
Cc1ccc(-n2nnnc2CNC(=O)c2ccccc2F)cc1C	x	x	x	n	x
O=C1CCCc2c1[nH]c1ccc(CN3CCCCC3)cc21	n	n	50.9	n	n
CCCN1CCN(c2nc(-c3cccs3)nc3ccccc23)CC1	n	n	37	n	n
CCc1ccc(C2c3c(n[nH]c3C)C(=O)N2c2ccc(C)cc2)cc1 (stereo not given)	x	x	x	n	n
O=C(CCN1CCC(c2ccccc2)C1)c1cccs1 (stereo not given)	n	n	n	n	n
COC(=O)N/N=C\c1cc2c(cc1Br)OCO2	n	n	n	n	n
Cc1[nH][nH]c(=O)c1C=NCc1cccnc1	n	n	n	n	n
CN1CCN(C(=O)C2=C[C@H](c3coc4ccccc4c3=O)C[C@H](OCCCCO)O2)CC1	n	n	n	n	n
CCC(C)NCCCOc1cc(Cl)ccc1Cl (stereo not given)	n	n	80	n	n
CCOc1ccc(Cl)cc1-c1cc(C(=O)NCCOC)[nH]n1	n	n	x	x	x
SMILES	D2 ag-1	D2 PAM-1	D2 antagonist	D2 PAM-2	D2 ag-2
COc1ccc(C2CC(c3ccccc3)=NN2C(=O)COC(=O)c2cc(S(=O)(=O)N3CCOCC3)ccc2Cl)cc1 (stereo not given)	n	n	32	n	n
CC(=O)Nc1ccc(S(=O)(=O)Nc2c(C)n(C)n(-c3ccccc3)c2=O)cc1	n	n	n	n	n
CC(C)(C)c1ccc(OCC(=O)N/N=C/c2cc(Br)ccc2OC(=O)c2ccco2)cc1	n	n	34	n	n
CCC(C)NC(=O)COC(=O)c1cc([N+](=O)[O-])ccc1Sc1nc(C)cs1 (stereo not given)	n	51	n	n	n
Cc1ccccc1Nc1nc(Cl)nc(NC(C)(C)C)n1	n	n	x	x	x
O=C(CSc1nnc(-c2ccccc2)n1CC1CCCO1)N1CCCC1 (stereo not given)	n	n	n	32	n
